These results are taken from PubChem BioAssay (NCI).

Test systems include HCT-15 colon; HT29 colon; SNB-75 CNS; SNB-19 CNS; U251 CNS; PC-3 prostate; SK-MEL-5 melanoma; UACC-62 melanoma; LOX IMVI melanoma; SK-MEL-28 melanoma; SK-MEL-2 melanoma; EKVX NSCLC; SN12C renal; UO-31 renal; TK-10 renal; ACHN renal; CAKI-1 renal; A498 renal; CCRF-CEM leukemia; MOLT-4 leukemia.
Holding throughout (assay): NCI-60 one-dose screen, 48 h (100 = growth as untreated, 0 = no growth, -100 = all killed)
Conditions in all cases: 10 µM unless noted

SMILES strings stand for the structures. About 83,000 compounds went through this panel and 20% of them were active in at least one assay; those are over-represented in the sample as a whole.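 Testing used 96-well plates and a 48-hour single-concentration exposure. Example: -40 means 40% of the starting cells died.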 Unmarked numbers belong to inactive results. Activity calls are given as the source filed them. Rule for the calls: active = growth percent below 10; inactive = the rest.

With `C=C(C)C1CCC2(C)OC2C1` (stereo not given), the growth in the assay on HCT-15 colon is 112%; in the assay with HT29 colon it was 109%; in the assay with SNB-75 CNS it was 80.4%; in the assay with SNB-19 CNS, 110%; in the assay with U251 CNS, 118%; in the assay with PC-3 prostate, 109%. Further, the growth in the assay with SK-MEL-5 melanoma was 109%; in the assay on UACC-62 melanoma, 103%; in the assay with LOX IMVI melanoma it was 108%; in the assay with SK-MEL-28 melanoma, 127%; in the assay with SK-MEL-2 melanoma it was 111%; in the assay with EKVX NSCLC it was 87.4%. The growth was 108% with SN12C renal; 115% with UO-31 renal; 100% with TK-10 renal; 104% in the assay with ACHN renal; 81.2% in the assay with CAKI-1 renal; 141% with A498 renal. Besides, the growth in the assay on CCRF-CEM leukemia was 110%; in the assay with MOLT-4 leukemia, 90.7%.

As to `O=C(Nc1ccc(I)cc1F)c1cc(I)ccc1O`, the growth in the assay with HCT-15 colon was 4.84% (active); with HT29 colon it was 78.7%; in the assay with SNB-75 CNS, 1.71% (active); with SNB-19 CNS, 17.5%; in the assay on U251 CNS, 16.1%; in the assay with PC-3 prostate, 7.79% (active). Besides, the growth with SK-MEL-5 melanoma is -95.8% (active); with UACC-62 melanoma, -24.1% (active); in the assay on LOX IMVI melanoma, 8.01% (active); in the assay on SK-MEL-28 melanoma it was 5.11% (active); in the assay with SK-MEL-2 melanoma it was -19.3% (active); in the assay on EKVX NSCLC it was 6.21% (active). For the same compound, the growth in the assay with SN12C renal is -10.4% (active); in the assay on UO-31 renal, -9.71% (active); in the assay with TK-10 renal, 14.7%; in the assay on ACHN renal, -5.98% (active); with CAKI-1 renal, 3.29% (active); in the assay on A498 renal, -49.1% (active). The growth was 15.3% in the assay with CCRF-CEM leukemia and -10% (active) with MOLT-4 leukemia.

In the case of `O=c1c2cc(F)ccc2sc2c(N3CCCCC3)nc3ccccc3c12`, the growth in the assay with HCT-15 colon was 103%; in the assay on HT29 colon it was 98%; in the assay on SNB-75 CNS, 90.2%; with SNB-19 CNS, 101%; in the assay with U251 CNS it was 94.1%; in the assay with PC-3 prostate, 98.1%. The growth with SK-MEL-5 melanoma was 97.8%; in the assay with UACC-62 melanoma, 96.1%; in the assay on LOX IMVI melanoma, 97.1%; with SK-MEL-28 melanoma it was 109%; in the assay on SK-MEL-2 melanoma, 115%; in the assay on EKVX NSCLC, 103%. Also, the growth in the assay with SN12C renal was 99.1%; with UO-31 renal it was 78.8%; in the assay on TK-10 renal it was 109%; in the assay with ACHN renal, 102%; in the assay with CAKI-1 renal, 101%; with A498 renal, 64.6%. The growth in the assay on CCRF-CEM leukemia was 110%; in the assay with MOLT-4 leukemia, 111%.

With `CCCCCCNC(=O)Oc1ccc(/C(=C(\C)c2ccc(Cl)cc2)c2ccc(OCCCN(C)C)cc2)cc1`, the growth was 8.75% (active) in the assay with HCT-15 colon; 0.63% (active) with HT29 colon; 79.1% in the assay with SNB-75 CNS; 79.8% in the assay on SNB-19 CNS; 42% in the assay with U251 CNS; 79.6% with PC-3 prostate. For the same compound, the growth in the assay with SK-MEL-5 melanoma is 86.2%; with UACC-62 melanoma, 96.9%; with LOX IMVI melanoma, 39.5%; with SK-MEL-28 melanoma it was 97.2%; in the assay with SK-MEL-2 melanoma, 92.1%; with EKVX NSCLC, 83%. Besides, the growth in the assay on SN12C renal is 90%; in the assay with UO-31 renal, 55.4%; in the assay with TK-10 renal, 75.8%; in the assay on ACHN renal, 94.3%; with CAKI-1 renal, 96.2%; with A498 renal, 85.7%. Besides, the growth with CCRF-CEM leukemia is 70.7%; in the assay with MOLT-4 leukemia it was 37.3%.

For `O=c1c2cc(F)ccc2sc2c(NCCN3CCOCC3)nc3ccccc3c12`, the growth was 20.8% with HCT-15 colon; 21.6% in the assay with HT29 colon; 59.5% in the assay with SNB-75 CNS; 75.3% in the assay with SNB-19 CNS; 52.4% in the assay with U251 CNS; 69% in the assay with PC-3 prostate. Moreover, the growth was 95.1% in the assay on SK-MEL-5 melanoma; 81.5% with UACC-62 melanoma; 20.6% in the assay with LOX IMVI melanoma; 96.7% in the assay with SK-MEL-28 melanoma; 110% in the assay on SK-MEL-2 melanoma; 91.6% in the assay with EKVX NSCLC. Moreover, the growth with SN12C renal was 72.8%; in the assay on UO-31 renal, 42%; in the assay on TK-10 renal it was 79.2%; in the assay with ACHN renal, 64.7%; with CAKI-1 renal it was 33.2%; in the assay on A498 renal it was 58.3%. Besides, the growth is 57% in the assay on CCRF-CEM leukemia and 52.1% in the assay with MOLT-4 leukemia.

As for `COc1ccc(/C=C2\Oc3cc(OCCN4CCC(Cc5ccccc5)CC4)ccc3C2=O)cc1OC`, the growth in the assay with HCT-15 colon is 33.5%; with HT29 colon, 21.7%; in the assay on SNB-75 CNS, 80.8%; with SNB-19 CNS, 92.6%; in the assay on U251 CNS it was 70.9%; with PC-3 prostate it was 78.1%. The growth with SK-MEL-5 melanoma is 42.7%; in the assay on UACC-62 melanoma, 74.4%; with LOX IMVI melanoma it was 7.25% (active); in the assay on SK-MEL-28 melanoma, 81.5%; with SK-MEL-2 melanoma, 104%; in the assay on EKVX NSCLC, 70.4%. In addition, the growth with SN12C renal was 65.6%; in the assay on UO-31 renal, 51.9%; in the assay with TK-10 renal, 95.3%; in the assay with ACHN renal, 96.8%; in the assay on CAKI-1 renal, 74.2%; with A498 renal it was 69.7%. The results for the growth with CCRF-CEM leukemia and with MOLT-4 leukemia were 55.9% and 46.7%, respectively.

For `Cc1ccc(C2CC(c3ccc(Nc4ccnc5cc(Cl)ccc45)cc3)=NN2C=O)cc1` (stereo not given), the growth in the assay on HCT-15 colon was 18.6%; with HT29 colon it was 41.8%; in the assay on SNB-75 CNS, 76.3%; in the assay on SNB-19 CNS, 74.4%; with U251 CNS it was 58.6%; in the assay with PC-3 prostate, 57.4%. The growth in the assay on SK-MEL-5 melanoma was 10.4%; in the assay on UACC-62 melanoma it was 36.9%; in the assay on LOX IMVI melanoma it was 34%; with SK-MEL-28 melanoma it was 51.7%; with SK-MEL-2 melanoma it was 72.2%; with EKVX NSCLC it was 50.1%. Besides, the growth in the assay on SN12C renal was 55.1%; in the assay on UO-31 renal, 31.9%; with TK-10 renal, 83.2%; in the assay with ACHN renal it was 34.8%; in the assay on CAKI-1 renal it was 49%; with A498 renal it was 73.4%. The figures for the growth with CCRF-CEM leukemia and in the assay on MOLT-4 leukemia were 28.2% and 31.8%, respectively.
